In PubChem BioAssay (Tox21):
Results filed as inconclusive are left out. The source made the active and inactive calls. Unless noted, calls follow the shape of the dose curve; as a rule, active = well fitted curve in the direction sought with a large enough effect in the repeat runs; inconclusive = weak or mixed curves; inactive = no such curve, though single readings can be large; an effect the other way counts as inactive or inconclusive.

What was measured:
[1] = qHTS assay to identify small molecule agonists of the hypoxia (HIF-1) signaling pathway - cell viability counter screen (AID 1224844; calls by dose curve; also: nearly all actives have a fitted effect of over 50% in size)
How it was run: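 Cytotoxicity was measured in parallel with the HRE-driven beta-lactamase readout: after 17 hrs of compound exposure at 37C, HRE-bla ME-180 cells received CellTiter-Glo and luminescence was recorded 30 min later.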

[2] = qHTS assay to identify small molecule agonists of H2AX (AID 1224845; active = well fitted activation curve with a large enough effect in the signal ratio in the repeat runs, not every such curve was filed as active; the % refers to the signal ratio)
How it was run: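 Wild-type CHO-K1 cells, plated overnight, exposed 3hr at 37C to 15 concentrations (0.76% DMSO final). Lysed, then HTRF anti-pH2AX (S139) cryptate and anti-H2AX-d2 antibodies, 24 hr room temperature; 665/620 nm emission read.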

[3] = qHTS assay to identify small molecule agonists of the hypoxia (HIF-1) signaling pathway (AID 1224846; active = well fitted activation curve with a large enough effect in the signal ratio in the repeat runs, not every such curve was filed as active; the % refers to the signal ratio)
How it was run: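 Compounds from the Tox21 10K library, dissolved in DMSO, are tested for induction of a hypoxia response element–controlled beta-lactamase reporter in ME-180 cells. Exposure lasts 17 hrs at 37C after a 5 hr settling period, followed by CCF4-AM FRET substrate.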

[4] = qHTS assay to identify small molecule agonists of H2AX - cell viability counter screen (AID 1224847; calls by dose curve; also: top concentration of the series differs between compounds; nearly all actives have a fitted effect of over 30% in size)
How it was run: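 For this counter screen, overnight-attached CHO-K1 cells received test compounds (15 concentrations, 0.76% DMSO final); 3 hr later at 37C, CellTiter-Glo reagent was added and luminescence recorded after 30 min at room temperature.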

[5] = qHTS RealTime-Glo MT Cell Viability Assay in HepG2 cells - 24 hour (AID 1224867); also: nearly all actives have a fitted effect of over 50% in size
How it was run: (§1)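 HepG2 cells (600/well) were dispensed with RealTime-Glo reagents, incubated 5 h at 37 °C, then treated with compounds in DMSO for up to 40 h. Nonlytic NanoLuc luminescence reflecting viable cells was read at each stated time point.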

[6] = qHTS RealTime-Glo MT Cell Viability Assay in HEK293 cells - 32 hour (AID 1224868); also: top concentration of the series differs between compounds; nearly all actives have a fitted effect of over 50% in size
How it was run: (§2)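 HEK293 cells seeded with NanoLuc/prosubstrate reagent, rested 5 h at 37 C, then dosed and kept at 37 C up to 40 h. Nonlytic real-time luminescence from viable cells read at 0, 8, 16, 24, 32 and 40 h.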

[7] = A CellTox Green Cytotoxicity Assay to monitor cytotoxicity in HEK293 cells - 0 hour (AID 1224869); also: nearly all actives have a fitted effect of over 50% in size
How it was run: (§3)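 Cells (HEK293, 600/well) and dye reagent are dispensed together. After 5 h at 37 C, 23 nL compound is pinned in. Plates stay at 37 C for 40 h with fluorescence read at 0h, 8h, 16h, 24h, 32h and 40h.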

[8] = qHTS RealTime-Glo MT Cell Viability Assay in HepG2 cells - 40 hour (AID 1224870); also: nearly all actives have a fitted effect of over 50% in size
How it was run: (§4)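 HepG2 cells (600/well) mixed with RealTime-Glo MT reagent, settled 5 h at 37 C/5% CO2 before compound addition. Nonlytic NanoLuc luminescence from viable-cell prosubstrate reduction read repeatedly during 40 h treatment at 37 C.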

[9] = A CellTox Green Cytotoxicity Assay to monitor cytotoxicity in HEK293 cells - 40 hour (AID 1224871); also: nearly all actives have a fitted effect of over 45% in size
How it was run: as §3

[10] = qHTS RealTime-Glo MT Cell Viability Assay in HEK293 cells - 16 hour (AID 1224872)
How it was run: as §2

[11] = qHTS RealTime-Glo MT Cell Viability Assay in HepG2 cells - 8 hour (AID 1224873); also: nearly all actives have a fitted effect of over 55% in size
How it was run: as §4

[12] = qHTS RealTime-Glo MT Cell Viability Assay in HEK293 cells - 40 hour (AID 1224874); settings: RealTime-Glo luminescence; max response: stronger effect = lower value; also: nearly all actives have a fitted effect of over 50% in size
How it was run: (§5)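 Real-time viability in HEK293: signal arises when living cells convert a prosubstrate for NanoLuc in the medium, so luminescence tracks viable cell number. Compound (23 nL, DMSO) added 5 h post-seeding; kinetic reads at 0–40 h, 37 C.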

[13] = A CellTox Green Cytotoxicity Assay to monitor cytotoxicity in HEK293 cells - 24 hour (AID 1224875); also: nearly all actives have a fitted effect of over 45% in size
How it was run: as §3

[14] = A CellTox Green Cytotoxicity Assay to monitor cytotoxicity in HepG2 cells - 16 hour (AID 1224876); also: nearly all actives have a fitted effect of over 45% in size
How it was run: (§6)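 Cells and non-lytic dye reagent are dispensed together (600 HepG2 cells/well) and incubated 5 h before DMSO compound transfer. Kinetic fluorescence is then recorded in the same wells during 40 h at 37 C.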

[15] = qHTS RealTime-Glo MT Cell Viability Assay in HepG2 cells - 32 hour (AID 1224877); also: nearly all actives have a fitted effect of over 55% in size
How it was run: as §1

[16] = A CellTox Green Cytotoxicity Assay to monitor cytotoxicity in HepG2 cells - 24 hour (AID 1224878); also: nearly all actives have a fitted effect of over 45% in size
How it was run: as §6

[17] = A CellTox Green Cytotoxicity Assay to monitor cytotoxicity in HepG2 cells - 40 hour (AID 1224879); also: nearly all actives have a fitted effect of over 40% in size
How it was run: as §6

[18] = qHTS RealTime-Glo MT Cell Viability Assay in HEK293 cells - 0 hour (AID 1224880)
How it was run: as §5

[19] = qHTS assay to identify small molecule agonists of the estrogen related receptor (ERR) signaling pathway from Tox21 library (AID 1224849; calls by dose curve; also: nearly all actives have a fitted effect of over 15% in size); settings: ERR reporter cell line, ONE-Glo luciferase, 18 h; at 92.4 µM (top of the series) unless noted
How it was run: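 Cells carrying the ERR reporter were plated and allowed to settle for 6 h, exposed to library compounds for 18 h at 37 C, then lysed with ONE-Glo and luminescence measured.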
% is scaled to controls: 0 for no effect and ±100 for the full control effect.

CC(=O)NO
inactive: Potency [1] | Potency [2] | Potency [3] | Potency [4] | Potency [5] | Potency [6] | Potency [7] | Potency [8] | Potency [9] | Potency [10] | Potency [11] | max response [12] 2.23% | Potency [13] | Potency [14] | Potency [15] | Potency [16] | Potency [17] | Potency [18]

CCOC(=O)C(=O)CCc1ccccc1
inactive: Potency [1] | Potency [2] | Potency [3] | Potency [4] | Potency [5] | Potency [6] | Potency [7] | Potency [8] | Potency [9] | Potency [10] | Potency [11] | max response [12] 0.79% | Potency [13] | Potency [14] | Potency [15] | Potency [16] | Potency [17] | Potency [18]

OCCN1CCN(CCCN2c3ccccc3C=Cc3ccccc32)CC1
inactive: Potency [1] | Potency [2] | Potency [3] | Potency [4] | Potency [5] | Potency [6] | Potency [7] | Potency [8] | Potency [9] | Potency [10] | Potency [11] | Potency [13] | Potency [14] | Potency [16] | Potency [17] | Potency [18]

CCCCCCCCCCCc1ccccc1
inactive: Potency [1] | Potency [2] | Potency [3] | Potency [4] | Potency [5] | Potency [6] | Potency [7] | Potency [8] | Potency [9] | Potency [10] | Potency [11] | max response [12] -1.2% | Potency [13] | Potency [14] | Potency [16] | Potency [17] | Potency [18]

CN(C)CCN(Cc1ccc(Cl)cc1)c1ccccn1
inactive: Potency [1] | Potency [2] | Potency [3] | Potency [4] | Potency [5] | Potency [6] | Potency [7] | Potency [8] | Potency [9] | Potency [10] | Potency [11] | max response [12] -11% | Potency [13] | Potency [14] | Potency [16] | Potency [18]

C=CC1CC2C=CC1C2 (centres undefined)
inactive: Potency [1] | Potency [2] | Potency [3] | Potency [4] | Potency [5] | Potency [6] | Potency [7] | Potency [8] | Potency [9] | Potency [10] | Potency [11] | max response [12] 2.72% | Potency [13] | Potency [14] | Potency [16] | Potency [17] | Potency [18]

C/C=C/C(=O)CC
inactive: activity change, negative = cytotoxicity [1] -6.33% [at 15.8 µM] | activation (H2AX phosphorylation) [2] -0.233% [at 31.6 µM] | activation [3] -0.782% [at 15.8 µM] | activity change, negative = cytotoxicity [4] 0.284% [at 31.6 µM] | activity change, negative = cytotoxicity [5] 0.602% [at 15.8 µM] | activity change, negative = cytotoxic [6] 1.19% [at 15.8 µM] | cytotoxicity [7] 1.29% [at 15.8 µM] | activity change, negative = cytotoxic [8] 1.82% [at 15.8 µM] | activity change, negative = cytotoxicity [10] 1.69% [at 15.8 µM] | viability change, negative = cytotoxic [11] 1.2% [at 15.8 µM] | max response [12] 4.11% | cytotoxicity increase [14] -0.573% [at 15.8 µM] | activity change, negative = cytotoxic [15] 0.591% [at 15.8 µM] | cytotoxicity [16] 1.31% [at 15.8 µM] | cytotoxicity increase [17] -0.322% [at 15.8 µM] | activity change, negative = cytotoxicity [18] 9.44% [at 15.8 µM]

O=C1c2ccccc2S(=O)(=O)N1CCCCN1CCN(c2ncccn2)CC1
inactive: Potency [1] | Potency [2] | Potency [3] | Potency [4] | Potency [5] | Potency [6] | Potency [7] | Potency [8] | Potency [9] | Potency [10] | Potency [11] | max response [12] -0.801% | Potency [13] | Potency [14] | Potency [15] | Potency [16] | Potency [17] | Potency [18]

CCCCCCCN
inactive: Potency [1] | Potency [2] | Potency [3] | Potency [4] | Potency [5] | Potency [6] | Potency [8] | Potency [9] | Potency [10] | Potency [11] | max response [12] -2.68% | Potency [13] | Potency [14] | Potency [15] | Potency [16] | Potency [17] | Potency [18]

O=C1OC(=O)C2C3C=CC(C3)C12 (centres undefined)
inactive: Potency [1] | Potency [2] | Potency [3] | Potency [4] | Potency [5] | Potency [6] | Potency [7] | Potency [8] | Potency [9] | Potency [10] | Potency [11] | max response [12] 12.9% | Potency [13] | Potency [14] | Potency [15] | Potency [16] | Potency [17] | Potency [18]

c1cc(CCCc2ccncc2)ccn1
inactive: Potency [1] | Potency [2] | Potency [3] | Potency [4] | activity change, positive = activation [19] -26.9% | Potency [6] | Potency [7] | Potency [8] | Potency [9] | Potency [10] | Potency [11] | max response [12] -17.4% | Potency [13] | Potency [14] | Potency [15] | Potency [16] | Potency [17] | Potency [18]

c1ccc(CNCCNCc2ccccc2)cc1
inactive: Potency [1] | Potency [2] | Potency [3] | Potency [4] | Potency [5] | Potency [6] | Potency [7] | Potency [9] | Potency [10] | Potency [11] | max response [12] 7.91% | Potency [13] | Potency [14] | Potency [15] | Potency [16] | Potency [17] | Potency [18]

COCC(C)OC(C)=O (centres undefined)
inactive: Potency [1] | Potency [2] | Potency [3] | Potency [4] | Potency [5] | Potency [6] | Potency [7] | Potency [8] | Potency [9] | Potency [10] | Potency [11] | max response [12] 8.38% | Potency [13] | Potency [14] | Potency [15] | Potency [16] | Potency [17] | Potency [18]
